Screening data from PubChem BioAssay.
In the library only some 2% were active in any assay of this set; here they are far more common.
NOD2 RIPK2 PPI: NOD2-RIPK2 binding disruptors in cells, primary screen, fluorescence, CHO cells, BLA complementation. AID 624267, 2012. Receptor-interacting serine/threonine-protein kinase 2 (Homo sapiens), O43353. 360,000 tested, 0.38% active. CCF4 ratio. inhibition, % at 4.98 µM; in the data active = inhibition above about 21%;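 note: 0% = vehicle only and 100% = reference blocker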
TLR9-MyD88 block: inhibitors of TLR9-MyD88 association in cells, primary screen, cell-based, CHO, BLA complementation, fluorescence; inhibition, % at 4.98 µM; 340,000 tested, 0.21% active; Toll-like receptor 9 (Homo sapiens) + Myeloid differentiation primary response protein …; CCF4 FRET ratio;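 active = inhibition above the mean over all tested compounds plus 3 SD, cut at about 21% in these data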;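 note: 0% = DMSO only wells and 100% = clavulanate BLA inhibitor control wells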
Target sequence (Q99836 whole entry, looked up): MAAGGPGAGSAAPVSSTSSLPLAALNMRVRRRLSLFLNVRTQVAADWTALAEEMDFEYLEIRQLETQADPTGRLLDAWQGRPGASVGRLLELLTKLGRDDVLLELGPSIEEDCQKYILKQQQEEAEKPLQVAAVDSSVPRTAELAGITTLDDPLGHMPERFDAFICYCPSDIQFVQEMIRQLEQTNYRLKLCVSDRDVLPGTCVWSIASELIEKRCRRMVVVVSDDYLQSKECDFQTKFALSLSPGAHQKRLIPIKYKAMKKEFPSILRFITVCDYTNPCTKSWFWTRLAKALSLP
Target sequence (Q9NR96 whole entry, looked up): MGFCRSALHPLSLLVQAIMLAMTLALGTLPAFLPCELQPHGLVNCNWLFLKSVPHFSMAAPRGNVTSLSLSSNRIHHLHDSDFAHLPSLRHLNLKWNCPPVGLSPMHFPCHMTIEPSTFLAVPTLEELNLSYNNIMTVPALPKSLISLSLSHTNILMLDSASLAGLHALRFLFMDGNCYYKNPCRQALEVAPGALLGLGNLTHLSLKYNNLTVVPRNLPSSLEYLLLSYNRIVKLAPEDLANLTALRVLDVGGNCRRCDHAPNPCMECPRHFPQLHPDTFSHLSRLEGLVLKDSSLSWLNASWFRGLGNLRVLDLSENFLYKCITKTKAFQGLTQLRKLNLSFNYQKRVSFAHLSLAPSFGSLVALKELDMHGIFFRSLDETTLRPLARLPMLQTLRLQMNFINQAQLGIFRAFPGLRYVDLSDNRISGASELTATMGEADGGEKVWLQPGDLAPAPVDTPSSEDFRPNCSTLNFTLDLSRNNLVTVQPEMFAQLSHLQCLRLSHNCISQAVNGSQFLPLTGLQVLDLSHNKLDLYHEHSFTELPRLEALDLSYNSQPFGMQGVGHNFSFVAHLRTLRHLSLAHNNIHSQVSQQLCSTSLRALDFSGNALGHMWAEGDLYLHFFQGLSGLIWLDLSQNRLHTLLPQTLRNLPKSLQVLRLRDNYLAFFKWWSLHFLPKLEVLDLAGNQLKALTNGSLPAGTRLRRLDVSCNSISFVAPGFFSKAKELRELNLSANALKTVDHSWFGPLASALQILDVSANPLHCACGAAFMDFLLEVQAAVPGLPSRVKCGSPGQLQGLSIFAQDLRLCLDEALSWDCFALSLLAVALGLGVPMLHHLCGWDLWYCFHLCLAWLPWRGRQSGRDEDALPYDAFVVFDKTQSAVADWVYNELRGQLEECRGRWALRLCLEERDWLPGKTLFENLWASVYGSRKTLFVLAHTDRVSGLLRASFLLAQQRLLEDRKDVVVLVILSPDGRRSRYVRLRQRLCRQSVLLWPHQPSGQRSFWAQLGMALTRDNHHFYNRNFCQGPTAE
ABHD5 PLIN5 PPI: ABHD5-PLIN5 interaction inhibitors, primary screen, cell lysate, split luciferase complementation, luminescence. 360,000 tested, 0.78% active. Split G. princeps luciferase complementation, 4 h. inhibition, % at 4 µM. Perilipin-5 (Homo sapiens) + 1-acylglycerol-3-phosphate O-acyltransferase ABHD5 (Homo …;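 active = inhibition above the mean inhibition across every tested compound plus 3 SD, cut at about 22% in these data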;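 note: 0% = DMSO only wells and the 100% control is not disclosed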
Granule exo inh: LAMP-1 surface exposure blockers, TALL-104 cells – cell-based, flow cytometry, MLPCN library, primary screen | AID 651702, 2012 | TALL-104 LAMP-1 surface exposure; cells stimulated with thapsigargin and PMA | 360,000 tested, 0.66% active | inhibition, % at 10 µM;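 active = inhibition above about 55%, limit read from the data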
TLR4 MyD88 comp: inhibitors of TLR4-MyD88 association in cells, primary screen, cell-based, HeLa CL3-4, BLA complementation, FRET ratio. HeLa CL3-4 TLR4/MyD88 BLA complementation. inhibition, % at 8.4 µM. 200,000 tested, 0.18% active. Toll-like receptor 4 (Homo sapiens) + Myeloid differentiation primary response protein …; in the data active = inhibition above about 25%;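 note: 0% = vehicle and 100% = reference inhibitor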
Beta2AR agonist: beta2AR agonists driving receptor internalization, primary screen, cell-based, FAP fluorogen, flow cytometry. Beta-2 adrenergic receptor (Homo sapiens), P07550. Am2.2-beta2AR cells. response, % (test concentration not listed). 340,000 tested, 0.43% active;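 active = response above a set limit, near 3 SD of response in nonfluorescent compounds, cut at about 42% in these data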
Numbers without * were called inactive; . = no result given.

SMILES	NOD2 RIPK2 PPI	TLR9-MyD88 block	ABHD5 PLIN5 PPI	Granule exo inh	TLR4 MyD88 comp	Beta2AR agonist
O=C1N[C@@H](Cc2ccccc2)COC(=O)[C@H](Cc2ccc(F)cc2)C/C=C\C[C@H]1CC(=O)N(CCO)Cc1ccccc1	14	-6	3	12	.	13
CCc1ccccc1CC1CN(Cc2ccccc2)Cc2ccccc2N1c1ccc(OC)cc1 (configuration not stated)	6	.	-9	0	.	.
O=C(/C(=C/c1cccnc1)n1ccnc1)c1ccc(Cl)cc1Cl	-2	-4	6	96*	.	9
Cc1ccc(NC2CCCN(C(=O)C3CCCC3)C2)cc1C (configuration not stated)	-6	-9	-2	0	.	12
C[C@@H]1CN([C@@H](C)CO)S(=O)(=O)c2ccc(Br)cc2O[C@@H]1CN(C)C(=O)NC1CCCCC1	-2	9	-1	8	.	.
COc1ccccc1NC(=O)c1c(N=Cc2cccc([N+](=O)[O-])c2)cnn1C	-2	.	1	62*	.	-6
Cc1nc(N2N=C(c3ccc(Cl)cc3)CC2c2ccco2)sc1C(=O)N(C)C (configuration not stated)	5	-4	22*	-2	13	2
C#CCOCCOCCOCCNc1nc(N2CCN(C(=O)CCCCCCCCCCNC(=O)[C@H](CCCCN)n3cc(C)nn3)CC2)nc(N2CCN(C(=O)CCCCCCCCCCNC(=O)[C@H](CCCCN)n3cc(CCCC(=O)O)nn3)CC2)n1	5	-7	7	-1	.	16
COCCNC(=S)N(CCc1c(C)[nH]c2ccc(C)cc12)Cc1ccco1	3	-6	-2	5	0	1
CC(C)N1C(=O)/C(=C\c2nc3ccccc3c(=O)[nH]2)c2ccccc21	15	4	18	98*	-13	16
Nc1ccc(S(=O)(=O)Nc2nccs2)cc1N=Nc1ccccc1[N+](=O)[O-]	-9	-4	6	-4	.	6
CC(/C=N/n1c(-c2ccc(Cl)cc2)n[nH]c1=S)=C\c1ccco1	6	-9	-2	18	9	-13
O=c1c2c3nc4ccccc4nc3n(-c3ccc4c(c3)OCCO4)c2ncn1C1CCCC1	5	-3	-1	0	.	53*
CC(C)c1ccc(OCC(=O)N2CCN(C(=O)c3ccco3)CC2)cc1	3	-18	6	2	.	-8
CC(=O)Nc1cccc(N/C=C(\C=O)c2nc3ccccc3o2)c1	1	-1	-4	56*	-1	24
Cc1ccccc1OCCOC(=O)c1c(-c2ccccc2)noc1C	-6	10	-1	94*	.	-14
O=C(Nc1nc2ccccc2n1CCN1CCOCC1)c1ccc(Cn2cc([N+](=O)[O-])cn2)o1	-12	3	4	-14	.	-20
COc1cccc(S(=O)(=O)N(C)C[C@@H]2OCc3cnnn3CCCC(=O)N([C@@H](C)CO)C[C@H]2C)c1	-4	-3	-6	2	.	.
COC(=O)C(=C/C=C/c1ccco1)C(=O)OC	-8	-8	23*	-4	.	7
CN(Cc1ccc(OCC(O)CN(C)Cc2ccccc2)cc1)Cc1nccn1C (configuration not stated)	-2	1	0	17	.	-3
Cc1nn(CC(=O)N(CC(C)C)C2CCS(=O)(=O)C2)c(C)c1[N+](=O)[O-] (configuration not stated)	-12	-3	-4	1	.	0
O=C(NCCCn1ccnc1)c1sc2cc([N+](=O)[O-])ccc2c1Cl	-3	7	5	5	.	.
O=C1C(=O)N(CCCc2ccccc2)c2ccccc21	11	2	16	76*	.	3
CCOc1cc(/C=C(/C#N)C(=O)Nc2ccc(O)cc2)cc(Br)c1O	6	8	5	6	6	52*
CCOc1ccccc1N(C(=O)c1snc(C(N)=O)c1N)C(C(=O)NC1CCCC1)c1cccs1 (configuration not stated)	0	-4	-3	74*	.	4
SMILES	NOD2 RIPK2 PPI	TLR9-MyD88 block	ABHD5 PLIN5 PPI	Granule exo inh	TLR4 MyD88 comp	Beta2AR agonist
COC(=O)[C@@]1(Cc2ccc(F)cc2)[C@H]2C(CC(=O)C(=O)N3CCCC3)C(=O)C[C@H]2CN1C(=O)c1ccccc1 (some centres not stated)	2	.	18	1	.	.
COC(=O)c1ccccc1NC(=O)c1nc(S(=O)(=O)Cc2ccccc2)ncc1Cl	2	8	-2	30	.	52*
CCC(=O)N1CCCC(C)(C(=O)Nc2ccc(OC(F)F)cc2)C1 (configuration not stated)	-8	.	-12	1	.	.
CC(C)(C)C1C/C(=C/c2ccccn2)C(=O)/C(=C/c2ccccn2)C1 (configuration not stated)	27*	1	72*	24	0	85*
COC(=O)/C(=C\c1ccc([N+](=O)[O-])o1)NC(=O)c1ccccc1	-4	-13	-2	1	-10	56*
CCOC(=O)c1sc2nc(-c3ccco3)c3c(c2c1N)CC(C)(C)OC3	4	6	30*	27	.	-9
CCOC(=O)c1sc2ncn(C(C)C(=O)OC)c(=O)c2c1C (configuration not stated)	-2	10	-4	0	-3	9
CC(CCN1CCOCC1)c1ccccc1 (configuration not stated)	-2	-5	-11	-3	.	4
COCCNC(=O)C1CCN(Cc2cccc(OCc3ccccc3)c2)CC1	-5	-7	-2	-5	.	-2
CC(=O)OC[C@H]1O[C@@H](O/N=C/[C@@H](C)[C@H](OCc2ccccc2)C(C)C)[C@H](OC(C)=O)[C@@H](OC(C)=O)[C@@H]1OC(C)=O	.	.	.	.	-4	.
C/C(=N\NC(N)=S)C1=CCC2C3CC[C@H]4CC(O)CC[C@]4(C)C3CC[C@]12C (some centres not stated)	-6	-3	-14	56*	.	15
COc1ccc(C2c3ccc4ccccc4c3Oc3ncn(CCCO)c(=N)c32)cc1 (configuration not stated)	1	-6	-6	65*	.	11
COc1ccc(N/C=C\C(=O)c2ccc3ccccc3c2)cc1	2	1	-9	12	.	4
Clc1cccc(CNc2nc(-c3cccnc3)nc3ccccc23)c1	5	-6	4	99*	.	-13
COc1ccc(C(=O)/C=C/C(=O)N(CC(=O)NC2CCCCC2)Cc2ccccc2OC)c(O)c1	0	8	3	41	2	95*
COc1cccc(Nc2nc(N)nc(CCl)n2)c1	5	1	-32	68*	.	-7
Cc1ccc(CN2CCSc3ccc(C(=O)NC4CCN(Cc5ccccc5)CC4)cc32)cc1	1	-8	4	32	10	28
